In PubChem BioAssay (NCI):
Compounds without any hit were thinned out: in the full panel of roughly 83,000, 20% have a hit.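 Cell lines were cultured in 96-well plates, exposed to a single compound concentration, and assessed for percent growth 48 hours later.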 Values without a mark were called inactive. Active and inactive are the calls of the source. The calls were made as follows: active = growth percent below 10; inactive = the rest.

What was measured:
Test in all cases: NCI-60 one-dose screen, 48 h (100 = growth as untreated, 0 = no growth, -100 = all killed)
Settings in all cases: 10 µM
SK-MEL-2 melanoma = system: SK-MEL-2 melanoma
EKVX NSCLC = system: EKVX NSCLC
SN12C renal = system: SN12C renal
UO-31 renal = system: UO-31 renal
TK-10 renal = system: TK-10 renal
ACHN renal = system: ACHN renal
CAKI-1 renal = system: CAKI-1 renal
A498 renal = system: A498 renal
CCRF-CEM leukemia = system: CCRF-CEM leukemia
MOLT-4 leukemia = system: MOLT-4 leukemia

Row | SMILES | growth (SK-MEL-2 melanoma) | growth (EKVX NSCLC) | growth (SN12C renal) | growth (UO-31 renal) | growth (TK-10 renal) | growth (ACHN renal) | growth (CAKI-1 renal) | growth (A498 renal) | growth (CCRF-CEM leukemia) | growth (MOLT-4 leukemia)
1 | N#Cc1c(Cl)nc(SCc2ccc(F)cc2)nc1-c1ccc(F)cc1 | 97.9% | 89.1% | 80.9% | 87.1% | 98.2% | 99.5% | 94.9% | 115% | 86.7% | 80.6%
2 | Nc1nc(Nc2ccc(Cl)cc2)nn1Cc1cccc(Br)c1 | 27.2% | 22.3% | 41.1% | 18.2% | 61.1% | 22.8% | 26.9% | -1.15% (active) | 34.3% | 20.1%
3 | O=C(c1ccc(Cl)cc1)C1[C@H](c2ccc(Br)cc2)[C@@H](c2ccccc2)NC12C(=O)Nc1ccc(Br)cc12 (stereo not given in full) | -93.4% (active) | -61.1% (active) | -97.1% (active) | -75.7% (active) | -78.7% (active) | -39.6% (active) | -93.9% (active) | -17.1% (active) | -7.91% (active) | -33% (active)
4 | O=C(CNc1nc(-c2ccccc2)cs1)Nc1ccc(Cl)cc1[N+](=O)[O-] | -50.1% (active) | -8.05% (active) | -28.7% (active) | -56.4% (active) | 0.433% (active) | -60.6% (active) | 2.07% (active) | 14.8% | 11.1% | 3.2% (active)
5 | O=c1oc2ccc(-c3ccc(F)cc3F)cc2c(=O)n1-c1ccc(F)c(Cl)c1 | -67.4% (active) | -9.05% (active) | -17% (active) | -5.43% (active) | 11.9% | -12.7% (active) | -20.4% (active) | -20.8% (active) | -5.97% (active) | -30.7% (active)
6 | O=c1[nH]c2ccccc2cc1CSc1ccc(Nc2nccc(-c3ccc(Cl)cc3)n2)cc1 | 4.31% (active) | -49.6% (active) | -47.7% (active) | -70.4% (active) | -64.2% (active) | -89.9% (active) | -83.5% (active) | -65.3% (active) | 57.1% | 59.8%
7 | O=C1CCC(N2Cc3c(NCc4ccc(-c5ccccc5)cc4)cccc3C2=O)C(=O)N1 (stereo not given) | 101% | 84.2% | 73.8% | 45.3% | 79.1% | 73.2% | 82.8% | 70.5% | 19.9% | 13.4%
8 | CN(C(=O)c1ccc(C(C)(C)C)cc1)c1sc2c(c1C#N)CCC(=O)C2 | 97.7% | 68.9% | 17.1% | -98.5% (active) | 23% | -45.8% (active) | 36.9% | 97.6% | 8.93% (active) | 29.8%
9 | O=C(NO)c1ccc(CNc2nc(-c3ccccc3)c3ccccc3n2)cc1 | -20.4% (active) | 15.6% | -0.363% (active) | -18.8% (active) | -17.2% (active) | -74.2% (active) | -4.81% (active) | -42.4% (active) | 15% | 12.3%
10 | CCN1CCN(Cc2ccc(C(=O)Nc3cccc(-c4cn(-c5ccc6oc(=O)ccc6c5)nn4)c3)cc2C(F)(F)F)CC1 | 66.1% | -100% (active) | -100% (active) | -100% (active) | -100% (active) | -100% (active) | 8.59% (active) | -100% (active) | -21% (active) | -29.8% (active)
11 | CN1C(=O)N(C)C2SC(N/N=C/c3cccs3)=NC21 (stereo not given) | 9.78% (active) | 56.2% | 26.5% | 40.3% | 63.7% | 38.8% | 20.8% | 65.6% | 20.3% | 33.4%
12 | COc1ccc2nc(Nc3cccc(NC(=O)c4ccc(CN5CCN(C)CC5)c(C(F)(F)F)c4)c3)ccc2c1 | -98.3% (active) | -98% (active) | -92.6% (active) | -48.2% (active) | -44.4% (active) | -94.8% (active) | -33.7% (active) | -42.3% (active) | -10.5% (active) | -44.6% (active)
13 | COc1ccc(C(=O)CSc2nnc(-c3c[nH]c4ccccc34)n2-c2ccccc2)cc1 | 72% | 29.3% | 44.4% | 32.6% | 63.9% | 22.8% | 61.5% | 111% | 82.5% | 82.1%
14 | COc1cc(/C=C/C(=O)c2ccc(F)cc2)ccc1Oc1nc(Nc2ccc(F)cc2)nc(N(C)C)n1 | 61% | 50.1% | 60.1% | 47.1% | 99.4% | 50.9% | 58% | 86.5% | 15.2% | 1.46% (active)
15 | COc1ccc(N2N=C(c3ccc4c(c3)OCCO4)CC2c2cccc(NC(=O)CCCNS(=O)(=O)c3ccc(F)cc3)c2)cc1 (stereo not given) | 88.4% | 57.9% | 74.8% | 58.8% | 78.2% | 70.7% | 53.9% | 86.5% | 67.7% | 34%
16 | COc1ccc(/C=C/C(=O)c2ccc(N3CCN(C)CC3)cc2)c(C(F)(F)F)c1 | 94.6% | 49% | 42.5% | 44.2% | 71.7% | 55.6% | 41.4% | 59.5% | 27.3% | 10.8%
17 | CC(=O)c1cc(C(=O)N2c3ccccc3Sc3ccccc32)n2ccc(C)cc12 | 72.5% | 53.1% | 42.3% | 35.1% | 78.9% | 29.1% | 35.3% | 85.4% | 24.8% | 22.6%
18 | O/N=C(\CSc1nnc(-c2c[nH]c3ccccc23)n1-c1ccccc1)c1ccc(Cl)cc1 | 20.1% | 2.05% (active) | -16.2% (active) | 34.4% | -23.2% (active) | 3.34% (active) | -10.7% (active) | 83.7% | -5.19% (active) | -7.37% (active)
19 | COc1ccc(OC)c(-c2cc(-c3c[nH]c4ccccc34)nc(N)c2C#N)c1 | -18.3% (active) | 13.7% | 2.5% (active) | -15.5% (active) | 37.4% | 8.49% (active) | 7.28% (active) | 2.72% (active) | 8.99% (active) | 7.55% (active)
20 | O=C(N/N=C/c1ccc(-c2cccc([N+](=O)[O-])c2)o1)c1[nH]c2ccc(Br)cc2c1-c1ccccc1 | 22.8% | 54.4% | 3.81% (active) | 38.9% | 40.4% | 22.9% | 21.4% | 77.9% | -2.99% (active) | 4.53% (active)
21 | COC[C@@H](CC(C)C)N=C1N/C(=C\c2ccc3ncsc3c2)C(=O)N1C | -82.2% (active) | 15% | 9.83% (active) | -19.4% (active) | 27.4% | -1.55% (active) | 2.83% (active) | -15.4% (active) | 7.03% (active) | 9.06% (active)
22 | COc1cc2c3c(n(CCCN4CCOCC4)c(=O)c2cc1OC)-c1nc2c(cc1C3=O)OCO2 | 111% | 48.8% | 8.3% (active) | 15.3% | 79.5% | -11.7% (active) | 6.77% (active) | 76.9% | 14.4% | 24.7%
23 | CC1(c2ccccc2)NC(=O)N(CC(=O)Nc2ccc(C(=O)/C=C/c3ccc(Cl)cc3)cc2)C1=O (stereo not given) | 34% | 30.3% | 19.4% | 22.7% | 67.9% | 13.4% | 21.4% | 76.7% | 7.4% (active) | -4.5% (active)
24 | CCCn1c(=O)c2[nH]c(-c3ccc(OCc4nc5ccc(F)cc5[nH]4)cc3)nc2n(CCC)c1=O | 28.6% | 34.4% | -20.1% (active) | -78.7% (active) | -3.59% (active) | -56.6% (active) | 6.55% (active) | -85.8% (active) | 44% | 24.7%
25 | COc1cccc2nc(Nc3ccc(F)c(NC(=O)c4ccc(CN5CCN(C)CC5)c(C(F)(F)F)c4)c3)ccc12 | 14.6% | 13% | 26.8% | 5.08% (active) | 50.3% | 0.664% (active) | -2.36% (active) | 77% | -3% (active) | -16.5% (active)
26 | CC1(c2ccccc2)NC(=O)N(CC(=O)Nc2ccc(C(=O)/C=C/C=C/c3ccccc3)cc2)C1=O (stereo not given) | 90% | 71.6% | 66.9% | 54.9% | 84.6% | 48.4% | 63.2% | 70.6% | 32.4% | 18.6%
